In PubChem BioAssay (Tox21):
Inconclusive results are not listed. The source made the active and inactive calls. Unless noted, calls follow the shape of the dose curve; as a rule, active = well fitted curve in the direction sought with a large enough effect in the repeat runs; inconclusive = weak or mixed curves; inactive = no such curve, though single readings can be large; an effect the other way counts as inactive or inconclusive.

Legend:
[1] = qHTS RealTime-Glo MT Cell Viability Assay in HepG2 cells - 16 hour (AID 1224885); also: nearly all actives have a fitted effect of over 50% in size; also: potency is read from the fitted curve at half-maximal effect
How it was run: (§1)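 Cells + NanoLuc/prosubstrate dispensed (600 cells/well) → 5 h at 37 C/5% CO2 → compounds in DMSO transferred → 40 h incubation at 37 C, luminescence read at 0, 8, 16, 24, 32, 40 h.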

[2] = qHTS RealTime-Glo MT Cell Viability Assay in HEK293 cells - 24 hour (AID 1224886); also: nearly all actives have a fitted effect of over 50% in size; also: potency is read from the fitted curve at half-maximal effect; as to activity change, negative = cytotoxicity: top concentration of the series differs between compounds
How it was run: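 Tox21 10K qHTS, HEK293, 600 cells/well, RealTime-Glo reagent co-dispensed with cells; 5 h preincubation, compound by pintool, 37 C, luminescence at 0–40 h.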

[3] = qHTS RealTime-Glo MT Cell Viability Assay in HEK293 cells - 8 hour (AID 1224887); also: nearly all actives have a fitted effect of over 50% in size; also: potency is read from the fitted curve at half-maximal effect; as to activity change, negative = cytotoxicity: top concentration of the series differs between compounds
How it was run: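 600 cells/well were plated with the nonlytic NanoLuc/prosubstrate reagent, pre-incubated 5 h, then given 23 nL of compound in DMSO. Incubation at 37 C for 40 h, with luminescence from viable-cell-reduced substrate read repeatedly from 0 h.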

[4] = A CellTox Green Cytotoxicity Assay to monitor cytotoxicity in HEK293 cells - 16 hour (AID 1224888); also: nearly all actives have a fitted effect of over 35% in size; also: potency is read from the fitted curve at half-maximal effect
How it was run: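 HEK293 cells, 600/well, were preincubated 5 hours and then exposed to compounds at 37 C for up to 40 hours. A cell-impermeant cyanine dye staining dead-cell DNA was read by fluorescence at 0, 8, 16, 24, 32 and 40 h time points.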

[5] = qHTS RealTime-Glo MT Cell Viability Assay in HepG2 cells - 0 hour (AID 1224889); also: nearly all actives have a fitted effect of over 50% in size
How it was run: as §1

[6] = A CellTox Green Cytotoxicity Assay to monitor cytotoxicity in HepG2 cells - 8 hour (AID 1224890); also: nearly all actives have a fitted effect of over 45% in size; also: potency is read from the fitted curve at half-maximal effect
How it was run: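 HepG2 cells, 600/well, preincubated 5 h with CellTox Green dye, then exposed to Tox21 compounds in DMSO at 37 C for up to 40 h. Dead-cell DNA fluorescence read at the indicated time point.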

[7] = qHTS assay to identify small molecule antagonists of the estrogen receptor alpha (ER-alpha) signaling pathway using the BG1 cell line in the presence of 0.1 nM 17-beta-estradiol - cell viability counter screen (AID 1259241); also: nearly all actives have a fitted effect of over 40% in size
How it was run: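 Viability in VM7Luc4E2 cells after 22 hr compound exposure under 0.1 nM 17beta-estradiol stimulation, by CellTiter-Fluor.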

[8] = qHTS assay to identify small molecule HDAC inhibitors - cell viability counter screen (AID 1259365)
How it was run: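 Cytotoxicity was gauged in wild-type HCT-116 cells after a brief 2hr treatment with DMSO-dissolved compounds at 37C and 5% CO2, using CellTiter-Glo luminescence developed for 30min at room temperature.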

[9] = qHTS assay to identify small molecule agonists of the sonic hedgehog signaling (Shh) pathway - cell viability counter screen (AID 1259366); also: nearly all actives have a fitted effect of over 50% in size; also: potency is read from the fitted curve at half-maximal effect
How it was run: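 Stable Gli1-Luc NIH/3T3 clone, 2,000 cells/well. Compound exposure 24hr at 37C. Read-out: CellTiter-Fluor fluorescence.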

[10] = qHTS assay to identify small molecule agonists of the sonic hedgehog signaling (Shh) pathway (AID 1259368; calls by dose curve;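 also: NIH/3T3-derived 3T3Gli1-Luc cells carrying a stable Gli1-driven firefly luciferase reporter; series mostly up to about 92 µM; nearly all actives have a fitted effect of over 15% in size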)
How it was run: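 NIH/3T3-derived 3T3Gli1-Luc cells with stably integrated Gli1-driven firefly luciferase, 2,000 cells/well, compounds added after 4 hr. Incubated 24 hr at 37C, 5% CO2; luminescence read after 30 min with luciferase reagent at room temperature.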

[11] = qHTS assay to identify small molecule antagonists of the sonic hedgehog signaling (Shh) pathway (AID 1259369; calls by dose curve; also: nearly all actives have a fitted effect of over 45% in size; also: potency is read from the fitted curve at half-maximal effect)
How it was run: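 NIH/3T3-derived Gli1-Luc reporter cells plated 4 h, dosed with compound, then stimulated with conditioned medium for 24 h at 37 C. Firefly luciferase luminescence read after 30 min with detection reagent at room temperature.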

[12] = qHTS assay to identify small molecule antagonists of the androgen receptor (AR) signaling pathway using the MDA cell line in the presence of 0.5 nM R1881 - cell viability counter screen (AID 1259242); also: nearly all actives have a fitted effect of over 45% in size
How it was run: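 MDA-kb2 cells (MMTV-luciferase, AR/GR responsive) were treated with compounds plus 0.5 nM R1881 (final) for 16 hr at 37C, 0% CO2. Viability was then read in the same wells as live-cell protease fluorescence (CellTiter-Fluor, 30 min).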

[13] = target: Androgen receptor (Homo sapiens) (UniProt P10275); assay: qHTS assay to identify small molecule antagonists of the androgen receptor (AR) signaling pathway using the MDA cell line in the presence of 0.5 nM R1881 (AID 1259243); also: nearly all actives have a fitted effect of over 50% in size
How it was run: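 MDA-kb2 cells (MMTV-luciferase, responsive to AR and GR) at 3,000/well, rested 5 h at 37C, 0% CO2, then given compounds plus 0.5 nM R1881 (final) for 16 hr. Luciferase read with ONE-Glo after 30 min at room temperature.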

[14] = target: Estrogen receptor (Homo sapiens) (UniProt P03372); assay: qHTS assay to identify small molecule antagonists of the estrogen receptor alpha (ER-alpha) signaling pathway using the BG1 cell line in the presence of 0.1 nM 17-beta-estradiol (AID 1259244); also: nearly all actives have a fitted effect of over 50% in size
How it was run: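 VM7Luc4E2 cells (endogenous full-length ER-alpha, 4×ERE-luciferase), kept 5 days in phenol red-free, charcoal-stripped FBS medium; 4,000 cells/well. Compounds added with 0.1 nM (final) 17beta-estradiol, 22 hr at 37C; luminescence read with ONE-Glo after 30 min.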

[15] = qHTS assay to identify small molecule HDAC inhibitors (AID 1259364); also: top concentration of the series differs between compounds; nearly all actives have a fitted effect of over 45% in size
How it was run: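 Wild-type HCT-116 cells, plated overnight at 37 C, exposed to compounds 2 hr at 37 C; luminogenic HDAC-Glo substrate then added 30 min at room temperature. Luminescence reports relative endogenous class I/II HDAC activity.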

[16] = qHTS assay to identify small molecule antagonists of the sonic hedgehog signaling (Shh) pathway - cell viability counter screen (AID 1259367); also: nearly all actives have a fitted effect of over 55% in size
How it was run: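 NIH/3T3-derived Gli1-Luc reporter cells (2,000 per well) rested 4 hr at 37 C, then received DMSO compounds plus conditioned medium. After 23 hr of treatment, CellTiter-Fluor was added for 1 hr at 37C and fluorescence read.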

[17] = target: Estrogen receptor beta (Homo sapiens) (UniProt Q92731); assay: qHTS assay to identify small molecule antagonists of the estrogen receptor beta (ER-beta) signaling pathway (AID 1259378; active = well fitted inhibition curve with a large enough effect in the signal ratio in the repeat runs, not every such curve was filed as active; the % refers to the signal ratio)
How it was run: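 ER-beta-UAS-bla HEK293T (GripTite) cells in 2% charcoal-stripped FBS medium were preincubated 6 hr at 37C, dosed with compound, then stimulated with 1 nM E2 (final) for 16 hr; beta-lactamase reporter read by B/G FRET fluorescence after 2 hr substrate loading.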

[18] = qHTS assay to identify small molecule agonists of the androgen receptor (AR) signaling pathway in the presence of an antagonist - cell viability counter screen (AID 1259379);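 also: MDA-kb2 human breast cancer cells carrying an MMTV luciferase reporter; series mostly up to about 92 µM; nearly all actives have a fitted effect of over 25% in size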
How it was run: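 MDA-kb2 cells (MMTV-luciferase, AR/GR), 3,000/well, 5 h attachment, then 3.0 µM nilutamide (final) and compounds at 15 concentrations. Viability by CellTiter-Fluor fluorescence after 16 h at 37 °C, 0% CO2, in the reporter wells.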

[19] = target: Estrogen receptor beta (Homo sapiens) (UniProt Q92731); assay: qHTS assay to identify small molecule agonists of the estrogen receptor beta (ER-beta) signaling pathway (AID 1259377; active = well fitted activation curve with a large enough effect in the signal ratio in the repeat runs, not every such curve was filed as active; the % refers to the signal ratio)
How it was run: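 Measured by fluorescence intensity from a B/G FRET beta-lactamase substrate (2 h, room temperature) in ER-beta-UAS-bla HEK293T cells treated with DMSO-dissolved compounds for 16 hr at 37C and 5% CO2.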
% is scaled to controls: 0 for no effect and ±100 for the full control effect.

Sequence of Estrogen receptor beta (Homo sapiens) (Q92731 whole entry, looked up): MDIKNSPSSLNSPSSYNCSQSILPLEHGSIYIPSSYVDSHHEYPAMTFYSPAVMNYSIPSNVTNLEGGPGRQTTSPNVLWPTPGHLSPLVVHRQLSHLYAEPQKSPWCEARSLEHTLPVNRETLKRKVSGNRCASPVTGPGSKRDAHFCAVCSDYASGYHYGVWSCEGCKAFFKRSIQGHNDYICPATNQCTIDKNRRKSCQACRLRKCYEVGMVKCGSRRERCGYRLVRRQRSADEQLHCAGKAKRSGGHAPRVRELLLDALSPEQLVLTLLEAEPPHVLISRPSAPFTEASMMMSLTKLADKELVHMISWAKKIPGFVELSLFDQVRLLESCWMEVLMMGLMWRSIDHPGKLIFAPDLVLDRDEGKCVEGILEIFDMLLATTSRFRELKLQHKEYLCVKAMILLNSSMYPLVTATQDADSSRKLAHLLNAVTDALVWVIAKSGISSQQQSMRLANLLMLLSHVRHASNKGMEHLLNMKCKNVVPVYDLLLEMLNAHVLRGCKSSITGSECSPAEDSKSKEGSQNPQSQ
Sequence of Androgen receptor (Homo sapiens) (P10275 whole entry, looked up): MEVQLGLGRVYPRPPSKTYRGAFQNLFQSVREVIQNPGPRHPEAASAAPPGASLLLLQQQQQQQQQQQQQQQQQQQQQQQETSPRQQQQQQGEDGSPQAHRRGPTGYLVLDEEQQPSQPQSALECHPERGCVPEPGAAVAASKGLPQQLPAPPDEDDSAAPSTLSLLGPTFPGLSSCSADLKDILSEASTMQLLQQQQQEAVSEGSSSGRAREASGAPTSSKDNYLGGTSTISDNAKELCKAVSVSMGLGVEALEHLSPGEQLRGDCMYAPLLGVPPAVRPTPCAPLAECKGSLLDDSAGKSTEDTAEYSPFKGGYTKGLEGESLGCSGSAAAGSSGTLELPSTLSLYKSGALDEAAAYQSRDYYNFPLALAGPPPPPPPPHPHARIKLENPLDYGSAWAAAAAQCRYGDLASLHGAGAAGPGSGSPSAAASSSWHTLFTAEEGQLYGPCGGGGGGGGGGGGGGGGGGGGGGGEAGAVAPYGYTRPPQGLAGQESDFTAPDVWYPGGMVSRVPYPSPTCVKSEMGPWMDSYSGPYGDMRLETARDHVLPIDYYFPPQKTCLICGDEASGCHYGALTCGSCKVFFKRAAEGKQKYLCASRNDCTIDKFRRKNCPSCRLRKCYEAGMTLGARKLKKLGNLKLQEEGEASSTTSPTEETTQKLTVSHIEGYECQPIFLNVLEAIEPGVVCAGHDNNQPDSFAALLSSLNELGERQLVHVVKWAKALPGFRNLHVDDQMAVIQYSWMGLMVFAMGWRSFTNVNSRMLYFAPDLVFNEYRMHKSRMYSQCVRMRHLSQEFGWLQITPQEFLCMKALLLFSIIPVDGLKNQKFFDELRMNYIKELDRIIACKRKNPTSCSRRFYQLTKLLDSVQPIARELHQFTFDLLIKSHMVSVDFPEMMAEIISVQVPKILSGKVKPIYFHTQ
Sequence of Estrogen receptor (Homo sapiens) (P03372 whole entry, looked up): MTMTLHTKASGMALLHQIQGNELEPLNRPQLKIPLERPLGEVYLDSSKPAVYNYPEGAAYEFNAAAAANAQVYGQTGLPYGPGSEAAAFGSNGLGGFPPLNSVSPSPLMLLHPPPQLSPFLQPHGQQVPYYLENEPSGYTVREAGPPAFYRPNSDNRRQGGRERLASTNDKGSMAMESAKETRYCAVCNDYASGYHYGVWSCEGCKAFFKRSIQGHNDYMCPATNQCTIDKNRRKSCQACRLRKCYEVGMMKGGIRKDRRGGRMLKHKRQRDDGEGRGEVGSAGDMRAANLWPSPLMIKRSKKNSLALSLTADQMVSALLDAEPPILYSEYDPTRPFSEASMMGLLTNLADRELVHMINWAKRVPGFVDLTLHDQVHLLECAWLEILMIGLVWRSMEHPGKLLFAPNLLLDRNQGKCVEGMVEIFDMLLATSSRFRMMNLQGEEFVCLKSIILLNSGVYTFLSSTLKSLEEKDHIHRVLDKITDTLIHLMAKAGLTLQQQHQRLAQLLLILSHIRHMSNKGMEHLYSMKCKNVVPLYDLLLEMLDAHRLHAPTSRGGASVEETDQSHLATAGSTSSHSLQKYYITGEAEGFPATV

CN(C)CCOc1ccc(/C(=C(/CCCl)c2ccccc2)c2ccccc2)cc1
inactive: Potency [5] | Potency [7] | Potency [8] | Potency [10]
active: Potency [1] 40.9 µM | Potency [2] 40.9 µM | Potency [3] 40.9 µM | Potency [4] 45.8 µM | Potency [6] 36.4 µM | Potency [9] 51 µM | Potency [11] 36.1 µM

CC(C=O)c1ccccc1 (stereo unspecified)
inactive: Potency [1] | Potency [2] | Potency [3] | Potency [4] | Potency [5] | Potency [6] | Potency [12] | Potency [13] | Potency [14] | Potency [15] | Potency [8] | Potency [9] | Potency [16] | Potency [11] | Potency [17] | Potency [18]

[Cl][Eu]([Cl])[Cl]
active: Potency [11] 7.7 µM
inactive: Potency [1] | Potency [2] | Potency [3] | Potency [4] | Potency [5] | Potency [6] | Potency [7] | Potency [12] | Potency [14] | Potency [15] | Potency [8] | Potency [18]

Cc1cccc(C)c1C
inactive: Potency [1] | Potency [2] | Potency [3] | Potency [4] | Potency [5] | Potency [6] | Potency [7] | Potency [12] | Potency [15] | Potency [8] | Potency [9] | Potency [16] | Potency [11]

CC1(C)[C@H](C(=O)OCc2cccc(Oc3ccccc3)c2)[C@@H]1C=C(Cl)Cl
inactive: Potency [1] | Potency [2] | Potency [3] | Potency [4] | Potency [5] | Potency [6] | Potency [12] | Potency [13] | Potency [14] | Potency [15] | Potency [8] | Potency [9] | Potency [16] | Potency [10] | Potency [11] | Potency [18]

[Cl][Dy]([Cl])[Cl]
active: Potency [11] 8.63 µM
inactive: Potency [1] | Potency [2] | Potency [3] | Potency [4] | Potency [5] | Potency [6] | Potency [7] | Potency [12] | Potency [14] | Potency [8] | Potency [16] | Potency [10] | Potency [18]

O=C1OC(=O)c2cc(-c3ccc4c(c3)C(=O)OC4=O)ccc21
inactive: Potency [1] | Potency [2] | Potency [3] | Potency [4] | Potency [5] | Potency [6] | Potency [7] | Potency [12] | Potency [14] | Potency [15] | Potency [8] | Potency [10] | outcome [19]
active: Potency [11] 17.2 µM

c1ccc2cc3c4ccccc4c4ccccc4c3cc2c1
inactive: Potency [1] | Potency [2] | Potency [3] | Potency [4] | Potency [5] | Potency [6] | Potency [7] | Potency [12] | Potency [15] | Potency [9] | Potency [16] | Potency [10] | Potency [11] | Potency [17] | Potency [18]

CCCCNc1ccc(NCCCC)c2c1C(=O)c1ccccc1C2=O
inactive: activity change, negative = cytotoxic [1] 0.554% [at 15.8 µM] | activity change, negative = cytotoxicity [2] -0.0547% [at 15.8 µM] | activity change, negative = cytotoxicity [3] 3.79% [at 15.8 µM] | activity change [4] 0.839% [at 15.8 µM, hits give high values] | activity change, negative = cytotoxicity [5] 1.94% [at 15.8 µM] | cytotoxicity increase [6] -2.69% [at 15.8 µM] | viability change, negative = cytotoxic [12] -9.45% [at 19 µM] | activity, negative = inhibition [13] -3.08% [at 19 µM] | activity change, negative = inhibition [14] 2.76% [at 19 µM] | viability change, negative = cytotoxic [9] -17.5% [at 19 µM] | viability change, negative = cytotoxic [16] -12.9% [at 19 µM] | activity change [10] -0.26% [at 18.9 µM, hits give high values] | activity change, negative = inhibition [11] -20.1% [at 19 µM] | activity, negative = inhibition [17] 17.4% [at 19 µM]
